Measurements: the supplement of paper PMC11741263, “Chemoproteomic Profiling of C. albicans for Characterization of Anti-fungal Kinase Inhibitors” (bioRxiv, 2025)

These targets were tested with Cc1[nH]nc2ccc(-c3cc(OC[C@@H](N)Cc4ccccc4)cnc3-c3ccoc3)cc12 (assay: MIB bead binding, log2 fold change vs DMSO (log2 ratio); higher = less competition (weaker engagement)). Conditions: 0.1 µM.

Chain of UniProt P16066 (P16066 whole entry, looked up): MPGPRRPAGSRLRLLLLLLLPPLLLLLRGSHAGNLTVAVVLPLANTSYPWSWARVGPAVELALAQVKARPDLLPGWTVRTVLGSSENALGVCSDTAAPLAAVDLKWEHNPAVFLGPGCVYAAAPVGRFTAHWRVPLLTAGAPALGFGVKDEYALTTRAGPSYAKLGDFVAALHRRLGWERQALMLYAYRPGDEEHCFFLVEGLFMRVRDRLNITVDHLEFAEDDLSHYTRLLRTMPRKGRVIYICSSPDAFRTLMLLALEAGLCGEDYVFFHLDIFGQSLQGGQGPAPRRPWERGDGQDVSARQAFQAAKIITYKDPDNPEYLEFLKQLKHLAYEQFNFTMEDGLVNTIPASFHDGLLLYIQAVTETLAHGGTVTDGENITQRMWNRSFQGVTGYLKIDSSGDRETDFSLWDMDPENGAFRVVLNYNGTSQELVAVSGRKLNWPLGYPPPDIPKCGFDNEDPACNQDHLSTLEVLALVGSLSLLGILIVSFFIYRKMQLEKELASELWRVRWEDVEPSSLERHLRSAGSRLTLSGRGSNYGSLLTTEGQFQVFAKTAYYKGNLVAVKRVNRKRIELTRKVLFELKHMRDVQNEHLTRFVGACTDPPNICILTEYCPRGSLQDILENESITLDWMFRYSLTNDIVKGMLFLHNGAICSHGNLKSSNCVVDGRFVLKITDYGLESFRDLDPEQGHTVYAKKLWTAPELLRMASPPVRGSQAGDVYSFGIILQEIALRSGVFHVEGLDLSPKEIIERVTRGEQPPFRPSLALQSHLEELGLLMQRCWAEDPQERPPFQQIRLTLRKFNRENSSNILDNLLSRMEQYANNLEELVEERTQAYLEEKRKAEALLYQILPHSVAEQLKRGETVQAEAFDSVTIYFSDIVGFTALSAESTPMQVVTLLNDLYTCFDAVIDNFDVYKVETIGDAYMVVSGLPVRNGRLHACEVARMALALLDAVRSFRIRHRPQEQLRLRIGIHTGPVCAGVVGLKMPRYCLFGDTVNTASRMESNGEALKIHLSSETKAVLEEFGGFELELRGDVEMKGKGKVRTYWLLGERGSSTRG

PKH3 and Yck22 are within 0.2 log units of each other in “MIB bead binding (log2)” value: -0.246 for the first, -0.049 for the second.

RIM8 (UniProt Q9UW13) and YPK1 are within 0.2 log units of each other in “MIB bead binding (log2)” value: -0.206 for the first, -0.0854 for the second.

First: KIN3
Second: orf19.6492
The “MIB bead binding (log2)” value of the first is higher: 0.0483 for the first, -0.282 for the second.

Going from SSK2 to SHA3, the “MIB bead binding (log2)” value rises from -0.564 to -0.155.

CKA1 and YAK1 are within 0.2 log units of each other in “MIB bead binding (log2)” value: -0.241 for the first, -0.229 for the second.

Going from orf19.4575 to RCK2, the “MIB bead binding (log2)” value rises from -0.428 to -0.0134.

CBK1 (UniProt Q5AP53) and SAK1 are within 0.2 log units of each other in “MIB bead binding (log2)” value: 0.0978 for the first, 0.0968 for the second.

MKK2 (UniProt P36507) and KSP1 are within 0.2 log units of each other in “MIB bead binding (log2)” value: 0.148 for the first, 0.0498 for the second.

GIN4 (UniProt Q59W62) and AKL1 are within 0.2 log units of each other in “MIB bead binding (log2)” value: -0.016 for the first, -0.106 for the second.

First: HOG1 (UniProt Q92207)
Chain of UniProt Q92207 (Q92207 whole entry): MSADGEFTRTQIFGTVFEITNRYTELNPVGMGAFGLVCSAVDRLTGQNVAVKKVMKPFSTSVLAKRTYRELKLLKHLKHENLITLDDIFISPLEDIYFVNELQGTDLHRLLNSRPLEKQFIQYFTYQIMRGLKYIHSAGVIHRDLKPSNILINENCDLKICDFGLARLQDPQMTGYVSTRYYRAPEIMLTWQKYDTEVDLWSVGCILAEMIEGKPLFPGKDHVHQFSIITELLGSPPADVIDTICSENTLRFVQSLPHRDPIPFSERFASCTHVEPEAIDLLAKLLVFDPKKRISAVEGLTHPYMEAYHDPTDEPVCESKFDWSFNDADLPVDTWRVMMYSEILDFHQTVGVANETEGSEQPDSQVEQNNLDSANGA
Second: TOR1
The “MIB bead binding (log2)” value of the first is higher: 0.146 for the first, -0.226 for the second.

FPK1 and PBS2 are within 0.2 log units of each other in “MIB bead binding (log2)” value: 0.0443 for the first, -0.000679 for the second.

NPR1 (UniProt P16066) and CKA2 are within 0.2 log units of each other in “MIB bead binding (log2)” value: 0.0428 for the first, 0.0997 for the second.

First: RIO2 (UniProt Q9BVS4)
Chain of UniProt Q9BVS4 (Q9BVS4 whole entry, looked up): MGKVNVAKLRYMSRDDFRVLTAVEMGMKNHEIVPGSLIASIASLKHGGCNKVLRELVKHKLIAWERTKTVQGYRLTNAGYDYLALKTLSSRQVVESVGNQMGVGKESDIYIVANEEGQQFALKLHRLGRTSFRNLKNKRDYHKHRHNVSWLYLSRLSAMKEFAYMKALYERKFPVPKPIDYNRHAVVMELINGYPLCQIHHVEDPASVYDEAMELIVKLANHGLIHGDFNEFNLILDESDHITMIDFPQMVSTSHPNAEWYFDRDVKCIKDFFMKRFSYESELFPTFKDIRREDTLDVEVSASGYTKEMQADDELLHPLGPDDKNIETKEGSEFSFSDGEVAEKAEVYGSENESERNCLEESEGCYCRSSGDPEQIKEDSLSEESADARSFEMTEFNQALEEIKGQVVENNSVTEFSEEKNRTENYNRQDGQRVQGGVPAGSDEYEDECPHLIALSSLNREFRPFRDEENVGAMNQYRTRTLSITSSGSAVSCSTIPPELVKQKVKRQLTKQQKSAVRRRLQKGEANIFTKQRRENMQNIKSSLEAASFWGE
Second: CDC28 (UniProt P43063)
Chain of UniProt P43063 (P43063 whole entry): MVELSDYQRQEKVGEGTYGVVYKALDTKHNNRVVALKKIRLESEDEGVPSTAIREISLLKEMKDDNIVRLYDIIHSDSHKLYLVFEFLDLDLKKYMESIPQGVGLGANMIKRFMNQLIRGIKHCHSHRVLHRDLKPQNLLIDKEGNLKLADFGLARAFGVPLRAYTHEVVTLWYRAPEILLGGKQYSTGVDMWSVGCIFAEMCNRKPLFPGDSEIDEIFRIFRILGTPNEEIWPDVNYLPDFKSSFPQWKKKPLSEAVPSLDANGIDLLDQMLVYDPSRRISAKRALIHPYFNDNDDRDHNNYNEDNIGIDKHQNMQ
The “MIB bead binding (log2)” value of the first is lower: -0.284 for the first, 0.12 for the second.

MCK1 and HRK1 are within 0.2 log units of each other in “MIB bead binding (log2)” value: -0.0754 for the first, -0.0934 for the second.

Same assay, conditions: 1 µM

Compared with PKH3, Yck22 is lower in “MIB bead binding (log2)” value: -0.128 for the first, -0.35 for the second.

Going from RIM8 (UniProt Q9UW13) to YPK1, the “MIB bead binding (log2)” value falls from -0.122 to -0.539.

KIN3 and orf19.6492 are within 0.2 log units of each other in “MIB bead binding (log2)” value: 0.0107 for the first, -0.0346 for the second.

First: SSK2
Second: SHA3
The “MIB bead binding (log2)” value of the first is lower: -0.847 for the first, -0.569 for the second.

CKA1 and YAK1 are within 0.2 log units of each other in “MIB bead binding (log2)” value: 0.0806 for the first, -0.0276 for the second.

orf19.4575 and RCK2 are within 0.2 log units of each other in “MIB bead binding (log2)” value: -0.272 for the first, -0.109 for the second.

CBK1 (UniProt Q5AP53) and SAK1 are within 0.2 log units of each other in “MIB bead binding (log2)” value: -0.0808 for the first, -0.223 for the second.

MKK2 (UniProt P36507) and KSP1 are within 0.2 log units of each other in “MIB bead binding (log2)” value: -0.183 for the first, -0.354 for the second.

Going from GIN4 (UniProt Q59W62) to AKL1, the “MIB bead binding (log2)” value falls from -0.162 to -1.01.

HOG1 (UniProt Q92207) and TOR1 are within 0.2 log units of each other in “MIB bead binding (log2)” value: 0.244 for the first, 0.207 for the second.

FPK1 and PBS2 are within 0.2 log units of each other in “MIB bead binding (log2)” value: -0.0445 for the first, -0.0528 for the second.

NPR1 (UniProt P16066) and CKA2 are within 0.2 log units of each other in “MIB bead binding (log2)” value: -0.0888 for the first, 0.026 for the second.

First: RIO2 (UniProt Q9BVS4)
Second: CDC28 (UniProt P43063)
The “MIB bead binding (log2)” value of the first is lower: -0.263 for the first, 0.127 for the second.

MCK1 and HRK1 are within 0.2 log units of each other in “MIB bead binding (log2)” value: 0.0618 for the first, 0.0301 for the second.

Same assay, conditions: 10 µM

Compared with PKH3, Yck22 is lower in “MIB bead binding (log2)” value: -0.466 for the first, -2.01 for the second.

First: RIM8 (UniProt Q9UW13)
Chain of UniProt Q9UW13 (Q9UW13 whole entry): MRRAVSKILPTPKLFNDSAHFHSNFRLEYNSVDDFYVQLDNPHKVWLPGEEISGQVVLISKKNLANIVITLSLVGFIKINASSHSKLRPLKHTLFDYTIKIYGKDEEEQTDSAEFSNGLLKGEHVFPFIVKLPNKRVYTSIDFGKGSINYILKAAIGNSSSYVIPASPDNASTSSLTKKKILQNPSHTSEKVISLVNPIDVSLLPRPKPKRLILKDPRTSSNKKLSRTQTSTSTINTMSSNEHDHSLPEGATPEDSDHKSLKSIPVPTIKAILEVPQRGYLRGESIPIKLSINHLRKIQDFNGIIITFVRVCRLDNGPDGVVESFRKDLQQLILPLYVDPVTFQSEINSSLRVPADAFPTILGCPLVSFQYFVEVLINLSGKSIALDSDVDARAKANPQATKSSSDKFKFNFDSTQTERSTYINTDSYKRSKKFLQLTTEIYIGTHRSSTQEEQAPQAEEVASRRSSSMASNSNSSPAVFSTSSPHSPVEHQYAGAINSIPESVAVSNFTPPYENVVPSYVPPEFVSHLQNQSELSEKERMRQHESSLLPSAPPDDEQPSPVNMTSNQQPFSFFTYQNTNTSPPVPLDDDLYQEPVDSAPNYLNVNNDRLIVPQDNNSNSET
Second: YPK1
The “MIB bead binding (log2)” value of the first is lower: -2.22 for the first, -1.48 for the second.

Compared with KIN3, orf19.6492 is lower in “MIB bead binding (log2)” value: -0.586 for the first, -3.3 for the second.

Going from SSK2 to SHA3, the “MIB bead binding (log2)” value rises from -2.24 to -1.8.

Compared with CKA1, YAK1 is lower in “MIB bead binding (log2)” value: -2.47 for the first, -2.8 for the second.

Going from orf19.4575 to RCK2, the “MIB bead binding (log2)” value rises from -2.61 to -0.886.

Going from CBK1 (UniProt Q5AP53) to SAK1, the “MIB bead binding (log2)” value rises from -0.759 to -0.482.

First: MKK2 (UniProt P36507)
Chain of UniProt P36507 (P36507 whole entry, looked up): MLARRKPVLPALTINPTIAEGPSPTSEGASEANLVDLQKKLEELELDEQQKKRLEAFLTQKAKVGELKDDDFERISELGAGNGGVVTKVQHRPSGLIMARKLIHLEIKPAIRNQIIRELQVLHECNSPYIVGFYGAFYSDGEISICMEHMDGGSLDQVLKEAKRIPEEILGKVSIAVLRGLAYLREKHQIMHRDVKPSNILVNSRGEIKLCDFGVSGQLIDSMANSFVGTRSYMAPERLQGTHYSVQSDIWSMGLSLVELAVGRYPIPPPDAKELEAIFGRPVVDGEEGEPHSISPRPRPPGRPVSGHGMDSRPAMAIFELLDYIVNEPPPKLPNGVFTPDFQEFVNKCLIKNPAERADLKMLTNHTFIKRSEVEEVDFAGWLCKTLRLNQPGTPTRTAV
Second: KSP1
The “MIB bead binding (log2)” value of the first is lower: -1.11 for the first, -0.384 for the second.

First: GIN4 (UniProt Q59W62)
Chain of UniProt Q59W62 (Q59W62 whole entry): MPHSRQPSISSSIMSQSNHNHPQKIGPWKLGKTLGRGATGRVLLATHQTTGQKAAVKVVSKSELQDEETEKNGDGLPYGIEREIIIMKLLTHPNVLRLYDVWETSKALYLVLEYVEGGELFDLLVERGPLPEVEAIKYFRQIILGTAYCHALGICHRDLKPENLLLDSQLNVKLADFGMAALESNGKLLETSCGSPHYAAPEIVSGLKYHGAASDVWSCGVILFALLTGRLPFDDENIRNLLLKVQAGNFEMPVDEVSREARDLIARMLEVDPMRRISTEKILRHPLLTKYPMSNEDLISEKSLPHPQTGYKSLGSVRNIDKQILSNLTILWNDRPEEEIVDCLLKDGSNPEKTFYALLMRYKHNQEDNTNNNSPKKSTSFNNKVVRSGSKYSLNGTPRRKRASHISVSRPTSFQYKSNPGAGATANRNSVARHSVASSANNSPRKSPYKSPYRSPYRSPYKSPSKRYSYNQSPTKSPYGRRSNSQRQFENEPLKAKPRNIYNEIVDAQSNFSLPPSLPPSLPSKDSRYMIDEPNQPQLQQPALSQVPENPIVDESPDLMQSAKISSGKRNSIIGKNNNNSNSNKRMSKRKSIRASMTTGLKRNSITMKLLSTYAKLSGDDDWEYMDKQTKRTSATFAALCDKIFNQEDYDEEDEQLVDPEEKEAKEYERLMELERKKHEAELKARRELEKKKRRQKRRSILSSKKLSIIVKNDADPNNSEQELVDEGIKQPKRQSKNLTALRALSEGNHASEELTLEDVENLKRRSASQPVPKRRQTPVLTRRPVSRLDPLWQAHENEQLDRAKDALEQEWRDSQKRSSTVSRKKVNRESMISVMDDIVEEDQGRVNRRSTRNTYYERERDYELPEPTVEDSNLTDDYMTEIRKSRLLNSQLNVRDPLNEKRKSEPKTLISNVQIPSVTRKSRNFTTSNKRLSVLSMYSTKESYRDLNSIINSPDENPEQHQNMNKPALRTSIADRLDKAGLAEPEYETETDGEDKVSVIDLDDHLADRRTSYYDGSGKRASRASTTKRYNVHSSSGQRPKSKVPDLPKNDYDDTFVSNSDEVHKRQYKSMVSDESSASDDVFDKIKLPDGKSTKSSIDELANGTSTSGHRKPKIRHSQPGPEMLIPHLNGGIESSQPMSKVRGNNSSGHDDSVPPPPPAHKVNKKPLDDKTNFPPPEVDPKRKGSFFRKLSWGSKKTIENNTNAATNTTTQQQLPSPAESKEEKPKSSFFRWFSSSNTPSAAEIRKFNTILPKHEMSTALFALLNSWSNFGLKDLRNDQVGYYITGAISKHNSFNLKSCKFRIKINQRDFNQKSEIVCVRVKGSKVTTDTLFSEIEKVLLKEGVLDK
Second: AKL1
The “MIB bead binding (log2)” value of the first is higher: -0.625 for the first, -5.4 for the second.

First: HOG1 (UniProt Q92207)
Second: TOR1
The “MIB bead binding (log2)” value of the first is higher: -0.916 for the first, -1.59 for the second.

Going from FPK1 to PBS2, the “MIB bead binding (log2)” value falls from -0.41 to -0.766.

Compared with NPR1 (UniProt P16066), CKA2 is lower in “MIB bead binding (log2)” value: -0.75 for the first, -1.17 for the second.

Compared with RIO2 (UniProt Q9BVS4), CDC28 (UniProt P43063) is higher in “MIB bead binding (log2)” value: -1.23 for the first, -0.931 for the second.

Compared with MCK1, HRK1 is higher in “MIB bead binding (log2)” value: -1.02 for the first, -0.517 for the second.
